Experimental findings from PubChem BioAssay AID1878 (Sanford-Burnham Center for Chemical Genomics, 2009) are described below.

About 200 (20%) of roughly 1,000 compounds were called active. The list is a sample of the results. Results with a measured potency or affinity are listed apart. Unmarked numbers belong to inactive results. Cut-off read from the data, not from the text of the source: active = inhibition above about 55%; inactive = the rest.

As a reminder, the inhibition is the change of the read-out against control, counted positive when it falls.

Dual specificity protein phosphatase 3 (Homo sapiens), sequence (P51452 whole entry, looked up): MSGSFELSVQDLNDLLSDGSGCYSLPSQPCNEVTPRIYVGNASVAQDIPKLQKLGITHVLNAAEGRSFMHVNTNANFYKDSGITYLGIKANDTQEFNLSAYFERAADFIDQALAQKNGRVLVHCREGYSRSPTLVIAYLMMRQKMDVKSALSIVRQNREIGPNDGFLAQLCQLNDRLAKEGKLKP

This assay concerns the target Dual specificity protein phosphatase 3 (Homo sapiens) (UniProt P51452). The experiment in a line: VHR1 phosphatase inhibitors, biochemical (AID 1878). Particulars: recombinant VHR phosphatase, fluorogenic substrate; at 13.3 µM; stronger effect = higher value.
Turning to `COc1cccc(CC(NC(C)=O)C(=O)NC2CCN(C(=O)c3ccc(Cl)cc3)CC2)c1` (centres undefined), the inhibition was 0.6%.

With `CC(C)(C)CC(=O)Nc1ccc(-c2nnc3n2CCCCC3)cc1`, the inhibition is 27.9%.

With `N#Cc1ccc(OS(=O)(=O)c2ccc(-c3ccon3)s2)cc1`, the inhibition was 1.6%.

Take `O=C(Cn1ccnc1)c1ccc(Cl)cc1`: the inhibition is 14.8%.

Turning to `CCN(Cc1ccc(NC(C)=O)cc1)CC1CCCN(CCc2cccc(F)c2)C1` (centres undefined), the inhibition is 6.3%.

As to `O=C(Nc1ccccc1Cl)c1cc2ccccc2o/c1=N\O`, the inhibition was -1%.

Turning to `Cc1c(C)c2ccc(OCC(=O)NCCCn3ccnc3)c(C)c2oc1=O`, the inhibition was -9.5%.

Take `Cn1c(=O)[nH]c(=O)c2c1nc(N1CCNCC1)n2Cc1ccccc1Cl`: the inhibition is 0.7%.

With `CC(C)CCNC(=O)CN(C(=O)CCC(=O)Nc1ccccn1)c1ccc2c(c1)OCCO2`, the inhibition is 5.2%.

As to `COc1ccc(O)c(CN2CCN(CCCc3ccccc3)C(CCO)C2)c1` (centres undefined), the inhibition is -8%.

`COCCn1c(SCC(=O)Nc2cccc(C)n2)nnc1-c1ccco1`: the inhibition is 3.1%.

With `CCOc1c(Br)cc(C(=O)N2CCCN(C)CC2)cc1OC`, the inhibition was 2.9%.

On to `CCOC(=O)c1c(C)[nH]c(C)c1S(=O)(=O)NC1CCN(C(=O)OCC)CC1`, for which the inhibition is -2%.

`COc1ccc(C(CC(=O)Nc2ccccn2)N2Cc3ccccc3C2=O)cc1` (centres undefined): the inhibition was 2.3%.

Take `Cc1ccccc1-c1nc(CS(=O)(=O)CC(=O)NC2CCCC2)c(C)o1`: the inhibition is 7.2%.

In the case of `COCCNC(=O)c1cccc(OC2CCN(C(C)COc3ccccc3)CC2)c1` (centres undefined), the inhibition was -14.8%.

Take `O=C(NCc1c(O)ccc2ccccc12)c1ccccc1`: the inhibition is 2.1%.

For `O=C(O)C1Nc2c(O)cc(Cl)c([N+](=O)[O-])c2C2C=CCC12` (centres undefined), the inhibition was 92.7% (active).

`CCN(CC)C(=O)Cn1cc(C(=O)C(=O)NCCCN2CCCCC2)c2ccccc21`: the inhibition was 1.8%.

In the case of `CCOc1ccccc1C(=O)NC1CC2CCCC(C1)N2Cc1ccc(C)cc1` (centres undefined), the inhibition was 9.8%.

Regarding `COc1cc(OC)nc(Oc2ccc(N)c(C)c2)n1`, the inhibition is 17.4%.

With `Cc1cc(NC(=O)C2CCCCC2)ncc1NC(=O)c1ccccn1`, the inhibition was 9%.

For the molecule `Cc1ccccc1NC(=O)CN1C(=O)N/C(=C\c2ccccc2OCc2ccc(C(=O)O)cc2)C1=O`, the inhibition is 84.1% (active).

For the molecule `CCOc1ccc(-n2c(SCC(=O)N3CCc4ccccc43)nnc2-c2c[nH]c3ccccc23)cc1`, the inhibition is 83.6% (active).

On to `CCCCN(C)CCNC(=O)CCn1nc(-c2ccc(C)cc2)ccc1=O`, for which the inhibition is 49.7%.

As to `CC(C)(C)SC(=O)C[C@@H]1NS(=O)(=O)OC2CCCCC21` (some centres undefined), the inhibition was 24.7%.

`O=C(Nc1nnc(SCc2c(Cl)cccc2Cl)s1)c1ccc2ncsc2c1`: the inhibition was 66.9% (active).

Consider `O=S1(=O)N(Cc2ccccc2F)CCCN1Cc1c(F)cccc1Cl`, for which the inhibition was 44.5%.

Regarding `NC(=O)NC(=O)C(Nc1ccc(N2CCCCC2)cc1)c1ccccc1` (centres undefined), the inhibition is 3.2%.

With `COc1ccnc2c1c(=O)n(Cc1ccc(Cl)cc1)c(=O)n2C`, the inhibition was 0.3%.

Consider `COC(=O)[C@@]1(Cc2ccc(F)cc2)[C@H]2c3cc(C(=O)N4CCCC4)n(CCc4ccccn4)c3C[C@H]2CN1C(=O)c1ccccc1`, for which the inhibition is -0.9%.

As to `CCOc1cc2[nH]c(=S)n(Cc3ccc(C(=O)NCCN(CC)CC)cc3)c(=O)c2cc1OCC`, the inhibition was -9.2%.

In the case of `CC(C)c1ccc(N2C(=NC(=O)C3CCCO3)SC3CS(=O)(=O)CC32)cc1` (centres undefined), the inhibition was 11.9%.

Turning to `O=C(N/N=C/c1ccncc1)c1cccc(S(=O)(=O)Nc2ccc(Cl)cc2)c1`, the inhibition is 98.9% (active).

Consider `O=C(Nc1ccc2nc3n(c(=O)c2c1)CCCC3)c1ccccc1F`, for which the inhibition is -11.4%.

For `CN(C(=O)CSc1cn(CC(=O)N2CCOCC2)c2ccccc12)c1ccccc1`, the inhibition was -6.1%.

In the case of `COc1ccc(-c2csc3ncn(Cc4ccccc4)c(=O)c23)cc1`, the inhibition was -2.5%.

`COc1cc(NC(=O)c2noc(C)c2[N+](=O)[O-])c(OC)cc1Cl`: the inhibition was -2.3%.

On to `CN(CCCNC(=O)CCc1cn(C)c2ccccc12)C1CCCCC1`, for which the inhibition was -3.3%.

In the case of `CCCCCCN1CC(=O)N2Cc3[nH]c4ccccc4c3C[C@H]2C1=O`, the inhibition is 11.5%.

For the molecule `O=C(Cn1ncc2c([nH]c3ccccc32)c1=O)N1CCOCC1`, the inhibition is 16.5%.

In the case of `CCOC(=O)C1(Cc2cccc(Cl)c2)CCCN(C(=O)c2cc(CC)on2)C1` (centres undefined), the inhibition was -6.6%.

As to `CC(C(=O)NCCCc1ccccc1)n1cccc1C(=O)c1ccccc1` (centres undefined), the inhibition was 17.1%.

As to `O=C(COc1ccccc1Cl)N1CCCCCCC1`, the inhibition is -0.6%.

Consider `O=C(O)c1ccc(Nc2nc(-c3ccc([N+](=O)[O-])cc3)nc3ccccc23)cc1`, for which the inhibition is 97.6% (active).

Turning to `Cc1cc2c(cc3c(=O)n(CC(=O)NCCCN4CC(C)CC(C)C4)ncn32)s1` (centres undefined), the inhibition is -3.8%.

As for `COc1cc(CCNC(=O)c2ccccc2NC(=O)C2=C(C)OCCS2)cc(OC)c1OC`, the inhibition was -10.3%.

Regarding `CC1(C)CC(NS(=O)(=O)c2ccc(C(C)(C)C)cc2)CC(C)(C)N1`, the inhibition was 6.7%.

For `CC1=C(C(=O)OCc2ccccc2)C(c2ccc([N+](=O)[O-])cc2)NC(=O)N1C` (centres undefined), the inhibition was 2.8%.

Consider `COc1ccc(N=C2C(=O)Nc3ccc(C)c(Br)c32)cc1`, for which the inhibition was 7.8%.

Take `CCOc1ccc(C(=O)N2CCN(CCc3ccccc3)CC2)cc1OCC`: the inhibition is 1.8%.

Take `CCN(CC)CCNC(=O)CCN1N=C(c2ccccc2)CCC1=O`: the inhibition is 2.7%.

For `COc1ccc(OCC(O)CN(CC(O)COc2ccc(OC)cc2)c2cccc(O)c2)cc1` (centres undefined), the inhibition was 3.9%.

Turning to `CCNC(=O)c1cc(Br)ccc1Cl`, the inhibition was -8.7%.

Consider `COc1ccc2nc(C)cc(SCC(=O)N/N=C/c3c(OC)ccc4ccccc34)c2c1`, for which the inhibition was 92% (active).

As to `OCCC1CN(Cc2ccc(F)cc2)CCN1CCc1ccccc1` (centres undefined), the inhibition is -5.4%.

In the case of `CC(C)(C)c1ccc(O)c(N=Cc2c(O)ccc3ccccc23)c1`, the inhibition is -0.4%.

As to `COCCCN(CC(=O)Nc1ccc(N2CCOCC2)cc1)S(=O)(=O)c1ccc(Cl)cc1`, the inhibition was -3.7%.

Regarding `CC(C)(C)c1cc(=O)n2[nH]c(N)nc2n1`, the inhibition was -15.2%.

Take `N=C1/C(=C/c2ccc(-c3cccc(C(=O)O)c3)o2)C(=O)N=C2SC=C(c3ccccc3)N12`: the inhibition was 79.5% (active).

With `CCOc1ccc(CCNC(=O)CS(=O)Cc2nc(-c3ccc(OC)c(OC)c3)oc2C)cc1OCC` (centres undefined), the inhibition was 8.4%.

As to `CCC1CCCCN1CCCNC(=O)CNC(=O)c1nn(-c2ccc(OC)c(Cl)c2)c(=O)c2ccccc12` (centres undefined), the inhibition is -5.3%.

Take `O=c1c2cnn(-c3ccc(F)cc3)c2ncn1Cc1cccnc1`: the inhibition is -6.2%.

Take `Cc1cc(=O)oc2c3c(cc(OCC(=O)NCC(=O)N[C@H](C(=O)O)C(C)C)c12)OC(C)(C)CC3`: the inhibition was 9.6%.

`CCCCNC(=O)c1cn(C)c2ccc(S(=O)(=O)N3CCCC3)cc2c1=O`: the inhibition is -4%.

As to `O=C(O)CCCNc1cc(N2CCC3(CC2)OCCO3)c2noc3c2c1C(=O)c1ccccc1-3`, the inhibition is 12.8%.

In the case of `C[C@@H]1NC(=O)N(c2ccc(F)cc2)C1=O`, the inhibition was -6.6%.

Turning to `CC1CCCCN1C(=O)CCC(=O)Nc1nnc(C2CCCCC2)s1` (centres undefined), the inhibition is -7.6%.

As for `C/C(=N\N1CCN(c2ccccc2)CC1)c1ccc(O)cc1`, the inhibition is -1.9%.

Turning to `C=CCn1c(SCC(=O)c2c(C)[nH]c3ccccc23)nnc1-c1ccncc1`, the inhibition was 35.6%.

Turning to `O=C(NCCN1CCOCC1)C(=O)NCC1OCCCN1S(=O)(=O)c1ccc(F)cc1` (centres undefined), the inhibition is -15.9%.

As for `CC(C)OC(=O)CCCNc1ccc([N+](=O)[O-])cc1[N+](=O)[O-]`, the inhibition is 5.9%.

In the case of `CCCn1c2ccccc2c2cnn(CC(=O)NCCCN3CCCC(C)C3)c(=O)c21` (centres undefined), the inhibition was -8.7%.

`COC(=O)C1CCN(Cc2c(C(=O)N3C[C@@H](C)O[C@@H](C)C3)nc3ccc(Cl)cn23)CC1`: the inhibition was 19%.

For the molecule `Brc1ccc(C2=Nc3ccccc3C(c3ccncc3)=NN2)cc1`, the inhibition was 82.1% (active).

For the molecule `CCc1nnc(NC(=O)COc2ccc3c(c2)OCO3)s1`, the inhibition is 5.7%.

Consider `Oc1ccccc1/C=N/Nc1cc(N2CCCC2)nc(N2CCCC2)n1`, for which the inhibition is -15.5%.

Take `Fc1ccccc1/C=N/n1c(C2CCCCC2)n[nH]c1=S`: the inhibition is 7.2%.

Consider `COc1cc(/C=C(\C#N)C(=O)Nc2ccc(C(=O)O)cc2)ccc1OC(=O)c1cccc(F)c1`, for which the inhibition was 67.8% (active).

As for `COc1ccc(Nc2ccc([N+](=O)[O-])cn2)cc1`, the inhibition is -0.2%.

As for `C=CCc1cc(Cl)ccc1OCCOCCNC(C)(C)C`, the inhibition is -15%.

With `COc1ccc(-c2n[nH]c3c2CN(C(=O)c2ccc(OC)c(OC)c2)CC3)cc1`, the inhibition was -2.9%.

For the molecule `CN(C)C(=O)OCC1COc2ccccc2O1` (centres undefined), the inhibition is 0.1%.

With `CC(C)(C)OC(=O)NCC1CCN(S(=O)(=O)Cc2ccccc2)CC1`, the inhibition is -7.1%.

On to `CC1(C)CC(NC(=S)Nc2ccc(S(N)(=O)=O)cc2)CC(C)(C)N1`, for which the inhibition is 58.2% (active).

On to `CC(C)c1cc(N=NC(N)=O)cc(C(C)C)c1O`, for which the inhibition was 0.5%.

With `O=C(c1ccc(NC2=NC3CS(=O)(=O)CC3S2)cc1)N(CCO)Cc1ccccc1` (centres undefined), the inhibition was 0.9%.

On to `Clc1ccc(Cl)c(OCCCCN2CCCCC2)c1`, for which the inhibition was -4.8%.

For `COc1ccc(S(=O)(=O)NCC2CCCN(Cc3cn(C)nc3C)C2)cc1` (centres undefined), the inhibition is 0.5%.

For `CC1(c2ccc3ccccc3c2)NC(=O)NC1=O` (centres undefined), the inhibition is -8.8%.

On to `COC(=O)c1sccc1NC(=O)Nc1ccc(C)cc1C`, for which the inhibition is -7.1%.

Take `COc1cc(C(=O)OC2C[C@H]3CC[C@@H](C2)N3C)ccc1O` (some centres undefined): the inhibition is -1.1%.

Regarding `COc1ccc(CN2C(=O)c3cccnc3C2=O)cc1S(=O)(=O)NC1CCCCC1`, the inhibition is -2.5%.

As to `COc1ccc(N(C(=O)CNC(=O)c2ccco2)C(C(=O)NC2CCCCC2)c2ccncc2)cc1` (centres undefined), the inhibition is -11%.
